From PubChem BioAssay (NCI)
“And” between values parts separate entries of the source, which are not always exact repeats. Identical values can stand only once. About 83,000 compounds went through this panel and 20% of them were active in at least one assay; those are over-represented in the sample as a whole.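 96-well plates, one dose, 48 hours. Percent growth reported; active if below 10.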 The source made the active and inactive calls.

Columns and labels:
Assay in all cases: NCI-60 one-dose screen, 48 h (100 = growth as untreated, 0 = no growth, -100 = all killed)
Conditions in all cases: 10 µM unless noted
NCI-H23 lung = test system: NCI-H23 lung
NCI-H226 lung = test system: NCI-H226 lung
NCI-H322M lung = test system: NCI-H322M lung
NCI-H460 lung = test system: NCI-H460 lung
HOP-92 NSCLC = test system: HOP-92 NSCLC
NCI-H522 lung = test system: NCI-H522 lung
A549/ATCC NSCLC = test system: A549/ATCC NSCLC
786-0 renal = test system: 786-0 renal
COLO 205 colon = test system: COLO 205 colon
DU-145 prostate = test system: DU-145 prostate
K-562 leukemia = test system: K-562 leukemia
MALME-3M melanoma = test system: MALME-3M melanoma
MDA-MB-231 breast = test system: MDA-MB-231 breast
RXF 393 renal = test system: RXF 393 renal
SF-268 CNS = test system: SF-268 CNS
SF-295 CNS = test system: SF-295 CNS
SF-539 CNS = test system: SF-539 CNS
UACC-257 melanoma = test system: UACC-257 melanoma
M14 melanoma = test system: M14 melanoma
HOP-62 NSCLC = test system: HOP-62 NSCLC

| SMILES | growth (NCI-H23 lung) | growth (NCI-H226 lung) | growth (NCI-H322M lung) | growth (NCI-H460 lung) | growth (HOP-92 NSCLC) | growth (NCI-H522 lung) | growth (A549/ATCC NSCLC) | growth (786-0 renal) | growth (COLO 205 colon) | growth (DU-145 prostate) | growth (K-562 leukemia) | growth (MALME-3M melanoma) | growth (MDA-MB-231 breast) | growth (RXF 393 renal) | growth (SF-268 CNS) | growth (SF-295 CNS) | growth (SF-539 CNS) | growth (UACC-257 melanoma) | growth (M14 melanoma) | growth (HOP-62 NSCLC) |
| --- | --- | --- | --- | --- | --- | --- | --- | --- | --- | --- | --- | --- | --- | --- | --- | --- | --- | --- | --- | --- |
| Nc1nc(-c2ccccn2)cc(-c2cc(-c3ccccn3)nc(N)n2)n1 | 103% (inactive) | 96.1% (inactive) | 94.3% (inactive) | 134% (inactive) | 103% (inactive) | 107% (inactive) | 117% (inactive) | 112% (inactive) | 118% (inactive) | 119% (inactive) | 114% (inactive) | 109% (inactive) | 102% (inactive) | 105% (inactive) | 106% (inactive) | 102% (inactive) | 103% (inactive) | 112% (inactive) | 100% (inactive) | – |
| CCc1ccccc1-n1[nH]c(C)c(C=N)c1=O | 102% (inactive) | 89% (inactive) | 106% (inactive) | 109% (inactive) | – | 102% (inactive) | 126% (inactive) | 112% (inactive) | 120% (inactive) | 118% (inactive) | 96.5% (inactive) | 94.4% (inactive) | 106% (inactive) | 103% (inactive) | 114% (inactive) | 99.3% (inactive) | 100% (inactive) | 116% (inactive) | 109% (inactive) | 135% (inactive) |
| COc1ccc([N+](=O)[O-])cc1OC | 98.5% (inactive) and 106% (inactive) | 101% (inactive) and 98.2% (inactive) | 105% (inactive) | 102% (inactive) and 111% (inactive) | 93.5% (inactive) and 92.7% (inactive) | 111% (inactive) and 93.7% (inactive) | 93% (inactive) and 92.9% (inactive) | 104% (inactive) and 95% (inactive) | 112% (inactive) and 115% (inactive) | 111% (inactive) and 118% (inactive) | 102% (inactive) and 103% (inactive) | 117% (inactive) and 104% (inactive) | 111% (inactive) and 108% (inactive) | 114% (inactive) and 104% (inactive) | 100% (inactive) and 108% (inactive) | 102% (inactive) and 105% (inactive) | 93.9% (inactive) and 98% (inactive) | 90.1% (inactive) and 95% (inactive) | 98.9% (inactive) and 113% (inactive) | – |
| Cc1cc(Cl)nc(Nc2ccccc2)n1 | 95.9% (inactive) | 91.2% (inactive) | 92% (inactive) | 103% (inactive) | – | – | 104% (inactive) | 93.8% (inactive) | 114% (inactive) | 107% (inactive) | 79.9% (inactive) | 101% (inactive) | 105% (inactive) | 96.3% (inactive) | 99.1% (inactive) | 91.8% (inactive) | 96.6% (inactive) | 106% (inactive) | – | 62.9% (inactive) |
| CCC(C)NC(=O)c1ccccc1C (centres undefined) | 91.7% (inactive) | 93.6% (inactive) | 97.7% (inactive) | 102% (inactive) | – | 94.2% (inactive) | 100% (inactive) | 95.7% (inactive) | 103% (inactive) | 106% (inactive) | 129% (inactive) | 77.7% (inactive) | 104% (inactive) | 96% (inactive) | 101% (inactive) | 100% (inactive) | 96.6% (inactive) | 100% (inactive) | 95.3% (inactive) | 92.1% (inactive) |
| COC(=O)c1nc(=S)[nH]c(C(=O)OC)c1C(=O)c1ccccc1 | 101% (inactive) | 90.2% (inactive) | 106% (inactive) | 114% (inactive) | 92% (inactive) | 103% (inactive) | 112% (inactive) | 120% (inactive) | 119% (inactive) | 116% (inactive) | 111% (inactive) | 97.1% (inactive) | 93.5% (inactive) | 99.2% (inactive) | 108% (inactive) | 103% (inactive) | 87.8% (inactive) | 123% (inactive) | 113% (inactive) | – |
| CS(=O)(=O)c1nsc(N)n1 | 94.7% (inactive) | 99.2% (inactive) | 98.4% (inactive) | 106% (inactive) | 111% (inactive) | 91.1% (inactive) | 87.7% (inactive) | 106% (inactive) | 103% (inactive) | 109% (inactive) | 98.7% (inactive) | 101% (inactive) | 106% (inactive) | 108% (inactive) | 100% (inactive) | 104% (inactive) | 102% (inactive) | 84.9% (inactive) | 104% (inactive) | – |
| COc1cc(C2c3cc4c(cc3C(OC(=O)C[n+]3ccccc3)C3COC(=O)C23)OCO4)cc(OC)c1OC (centres undefined) | 20.8% (inactive) | 22.5% (inactive) | 33% (inactive) | 4.91% (active) | 71.5% (inactive) | -23.4% (active) | 7.1% (active) | 25.8% (inactive) | -56.3% (active) | -40.1% (active) | 6.79% (active) | 59% (inactive) | -2.88% (active) | 41.1% (inactive) | 8.83% (active) | 1.14% (active) | -9.3% (active) | 55.1% (inactive) | 7.72% (active) | – |
| CC(=O)c1cccc(OC(=O)c2ccccc2)c1 | 101% (inactive) | 101% (inactive) | – | 107% (inactive) | – | 84.7% (inactive) | 99% (inactive) | 102% (inactive) | 107% (inactive) | 114% (inactive) | 92% (inactive) | 110% (inactive) | 102% (inactive) | 117% (inactive) | 106% (inactive) | 124% (inactive) | 109% (inactive) | 101% (inactive) | – | – |
| CSc1nc(N)c(N)c(N)n1 | 97.9% (inactive) | 91.9% (inactive) | – | 104% (inactive) | 86.6% (inactive) | 70.1% (inactive) | 95.1% (inactive) | 109% (inactive) | 117% (inactive) | 106% (inactive) | 101% (inactive) | 96.6% (inactive) | 97.6% (inactive) | 115% (inactive) | 107% (inactive) | 108% (inactive) | 103% (inactive) | 96.9% (inactive) | 102% (inactive) | 92.6% (inactive) |
| COCCCNC1=C(C#N)C(=O)NC(c2cccs2)S1 (centres undefined) | 104% (inactive) | 98.4% (inactive) | – | 99.2% (inactive) | 107% (inactive) | 127% (inactive) | 103% (inactive) | 106% (inactive) | 110% (inactive) | 107% (inactive) | 153% (inactive) | 104% (inactive) | 106% (inactive) | 96.9% (inactive) | 104% (inactive) | 96.4% (inactive) | 85.2% (inactive) | 111% (inactive) | 110% (inactive) | 99.9% (inactive) |
| CCN(CC)C(CC(=O)c1ccccc1)C(=O)c1ccccc1 (centres undefined) | 102% (inactive) | 95% (inactive) | – | 106% (inactive) | – | 71.7% (inactive) | 102% (inactive) | 93.5% (inactive) | 77.8% (inactive) | 99.9% (inactive) | 38.2% (inactive) | 104% (inactive) | 110% (inactive) | 115% (inactive) | 98% (inactive) | 103% (inactive) | 101% (inactive) | 95.5% (inactive) | 105% (inactive) | – |
| O=C(O)C#Cc1ccc(Cl)cc1 | 109% (inactive) | 93.2% (inactive) | – | 105% (inactive) | 97.8% (inactive) | 87.2% (inactive) | 87.2% (inactive) | 99.4% (inactive) | 99.9% (inactive) | 109% (inactive) | 88.5% (inactive) | 104% (inactive) | 100% (inactive) | 108% (inactive) | 104% (inactive) | 99.7% (inactive) | 102% (inactive) | 87.3% (inactive) | 98.2% (inactive) | 89.3% (inactive) |
| O=C1C2=C(Nc3cc(Cl)ccc3N2)OC1c1c[nH]c2ccc(COc3ccccc3)cc12 (centres undefined) | 59.3% (inactive) | 2.7% (active) | – | 59.7% (inactive) | 42.3% (inactive) | 54.8% (inactive) | 74.2% (inactive) | 38.8% (inactive) | 111% (inactive) | 73.7% (inactive) | 79.7% (inactive) | 74% (inactive) | 59.5% (inactive) | 43.9% (inactive) | 30.4% (inactive) | 33.5% (inactive) | 53.8% (inactive) | 80.3% (inactive) | 94.2% (inactive) | -14.7% (active) |
